PubChem BioAssay (NCI)
About 79,000 compounds went through this panel and 15% of them were active in at least one assay; those are over-represented in the sample as a whole. A number with no mark means an inactive call. Cut-off read from the data, not from the text of the source: active = growth inhibition above about 70%; inactive = the rest. Where a SMILES comes first, the peptide text is derived from it.

Experiment: NCI Yeast Anticancer Drug Screen. Data for the mec2-1 strain (AID 157)
Details: S. cerevisiae mec2-1 strain, at 50.0 µM, hits give high values
In short: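 Mutant yeast (mec2-1) grown with compound; growth inhibition relative to vehicle control reported.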

Row | Compound | growth inhibition [%]
1 | CC(C)CC(NC(=O)C(NC(=O)C(N)C(C)O)C(C)C)C(=O)O (stereo not drawn) (H-Thr-Val-Leu-OH; configuration not given here) | 3.1
2 | CCOc1cc[n+](C)c2ccc(C)cc12 | 12.8
3 | Nc1ncnc(N)c1NC(=O)CCCCc1ccccc1 | -12.2
4 | CCN(CC)CCN(CC)CCN(CC)CC | 5.65
5 | O=C1NN(c2ccccc2)C(=O)C2C3c4ccccc4C(c4ccccc43)C12 (centres undefined) | -6.8
6 | Cn1c2c(c3ccccc31)C(=O)CC2(C)C | -4.8
7 | CCCCCCCC(=O)Nc1ccc(-n2c(=O)cc(C)n2C)cc1 | -1.25
8 | O=C(NC/C=C/Br)NC1CCNc2ccccc21 (centres undefined) | -27.4
9 | CC(C)/C=C1\CCC(CN(C)C)C1=O (centres undefined) | 56.1
10 | CCOC(=O)CNc1nc(Cl)nc(NCC(=O)OCC)n1 | -4.6
11 | Cc1c(F)c(F)c(-c2c(F)c(F)c(C)c(F)c2F)c(F)c1F | -35.2
12 | O=C(O)c1ccnc2c(S(=O)(=O)O)cccc12 | -2.05
13 | O=C(NC(Cc1c[nH]c2ccccc12)C(=O)O)C(=O)c1c[nH]c2ccccc12 (centres undefined) | -14.6
14 | O=C(O)c1ccc(Nc2nc3ccccc3nc2-c2cccs2)cc1 | 18.6
15 | COc1ccc(-c2cc(-c3cc(-c4ccc(OC)cc4)on3)no2)cc1 | -5.75
16 | CC1OC(OCC2COC(O)(Oc3c(-c4ccc(O)c(O)c4)oc4cc(O)cc(O)c4c3=O)C(O)C2O)C(O)C(O)C1O (centres undefined) | -29.4
17 | CCOC(=O)CC1(C)OCCO1 | 11.4
18 | NC(Cc1c[nH]c2ccc(Br)cc12)C(=O)O (centres undefined) | -26.7
19 | COC(=O)C(CCC1(C)OCCO1)=[N+]=[N-] | 0.95
20 | CCNC(CC(N)=O)C(=O)O (centres undefined) | -3.75

Row | Compound | growth inhibition [%]
21 | CCN(CC)CCO/N=C(\c1ccccc1)c1ccccn1 | -5.95
22 | Cc1ccc(S(=O)(=O)Oc2nc3ccccc3nc2N(S(=O)(=O)c2ccc(C)cc2)S(=O)(=O)c2ccc(C)cc2)cc1 | -1.3
23 | CCOc1ccccc1/C=C/C(=O)O | -9.7
24 | COc1cc(C)cc2c(-c3c(O)cc(O)c4c3CC(C)N[C@H]4C)cc(-c3cc(-c4c(O)cc(O)c5c4CC(C)N[C@H]5C)c4cc(C)cc(OC)c4c3O)c(O)c12 (some centres undefined) | -20.4
25 | CCOC(=O)c1cc2c(oc1=O)-c1cc(C)ccc1OC2C (centres undefined) | -14.8
26 | CC(=O)Oc1cc(C=O)ccc1O | 6.7
27 | Cc1n(Cc2ccccc2)nc2sc(N)n[n+]12 | -9.45
28 | COC1OC2COC(c3ccccc3)OC2C(OS(=O)(=O)c2ccc(Br)cc2)C1OS(=O)(=O)c1ccc(Br)cc1 (centres undefined) | 13.7
29 | COC(=O)C1=C(C)NC(C)=C(C(=O)OC)C1c1cccc(N=O)c1 | 6.5
30 | Nc1cc2c(cc1Br)-c1cc(Cl)c(Cl)cc1C2=O | -13.8
31 | Nc1cnc(N)nc1 | -18.8
32 | CC(=O)/C=C\c1cc(C)ccc1O | 22.1
33 | CCC(/C=N/Nc1ccc([N+](=O)[O-])cc1[N+](=O)[O-])(CC)CC | -8.75
34 | CN(C)c1ccc(-c2nc(N)nc3c2CCCC3)cc1 | -12.2
35 | O=C1C(=C(c2ccc([N+](=O)[O-])cc2)N2CCOCC2)C(=O)c2ccccc21 | 0.4
36 | O=C(OC1CCCC1)c1ccccc1 | 9.9
37 | CC(C)CC(NC(=O)c1ccccc1C(=O)O)C(N)=O (centres undefined) | 3.5
38 | CC(C)=CCCC(=O)C(c1nc2nnc(N)n2[nH]c1=O)c1nc2nnc(N)n2[nH]c1=O | 13.6
39 | CCC(=O)N1CCN(C(=O)CC)CC1 | -2.45
